The results in this text go back to the supplement of paper PMC10849652.

About 7,900 targets were measured; listed, in parts, are those with a hit and a random draw of the rest. About 0.6% of all pairs of compound and target were hits. Unmarked numbers belong to inactive results.

UniProt Q86UU1, sequence (Q86UU1 whole entry, looked up): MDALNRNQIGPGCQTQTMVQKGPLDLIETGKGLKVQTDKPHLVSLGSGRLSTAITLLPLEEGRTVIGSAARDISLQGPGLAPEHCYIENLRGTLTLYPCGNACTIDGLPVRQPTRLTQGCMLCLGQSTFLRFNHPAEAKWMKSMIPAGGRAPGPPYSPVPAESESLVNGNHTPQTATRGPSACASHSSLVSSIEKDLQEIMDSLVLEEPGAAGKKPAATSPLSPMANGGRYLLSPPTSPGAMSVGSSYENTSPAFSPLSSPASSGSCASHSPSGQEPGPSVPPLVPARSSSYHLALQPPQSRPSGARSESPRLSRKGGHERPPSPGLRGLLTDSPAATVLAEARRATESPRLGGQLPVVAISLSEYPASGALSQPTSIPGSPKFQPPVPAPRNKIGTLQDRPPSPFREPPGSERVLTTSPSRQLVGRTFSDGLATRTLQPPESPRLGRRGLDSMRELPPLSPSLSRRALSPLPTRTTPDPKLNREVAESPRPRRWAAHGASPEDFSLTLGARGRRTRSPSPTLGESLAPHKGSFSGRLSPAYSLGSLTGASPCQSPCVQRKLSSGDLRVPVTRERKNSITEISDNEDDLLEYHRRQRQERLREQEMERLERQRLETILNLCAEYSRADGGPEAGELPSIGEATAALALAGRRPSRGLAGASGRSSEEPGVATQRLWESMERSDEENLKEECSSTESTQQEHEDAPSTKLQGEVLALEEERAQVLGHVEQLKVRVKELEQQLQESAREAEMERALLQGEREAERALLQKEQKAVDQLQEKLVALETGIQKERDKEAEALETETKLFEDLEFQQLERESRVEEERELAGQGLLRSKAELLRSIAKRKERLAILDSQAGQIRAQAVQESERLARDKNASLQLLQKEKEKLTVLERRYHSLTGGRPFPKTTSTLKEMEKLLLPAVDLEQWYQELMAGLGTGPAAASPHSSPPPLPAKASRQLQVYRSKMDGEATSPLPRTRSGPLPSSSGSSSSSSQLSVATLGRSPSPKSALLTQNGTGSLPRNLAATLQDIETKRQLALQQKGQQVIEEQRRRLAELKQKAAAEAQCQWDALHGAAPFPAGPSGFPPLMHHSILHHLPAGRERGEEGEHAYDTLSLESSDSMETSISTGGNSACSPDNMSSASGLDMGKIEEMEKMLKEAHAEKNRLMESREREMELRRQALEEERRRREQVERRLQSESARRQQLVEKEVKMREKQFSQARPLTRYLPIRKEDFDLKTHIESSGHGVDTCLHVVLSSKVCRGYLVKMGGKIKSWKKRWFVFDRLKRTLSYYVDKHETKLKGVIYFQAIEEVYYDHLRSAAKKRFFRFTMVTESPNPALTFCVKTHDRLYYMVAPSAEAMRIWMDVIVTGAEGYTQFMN
UniProt P13861, sequence (P13861 whole entry, looked up): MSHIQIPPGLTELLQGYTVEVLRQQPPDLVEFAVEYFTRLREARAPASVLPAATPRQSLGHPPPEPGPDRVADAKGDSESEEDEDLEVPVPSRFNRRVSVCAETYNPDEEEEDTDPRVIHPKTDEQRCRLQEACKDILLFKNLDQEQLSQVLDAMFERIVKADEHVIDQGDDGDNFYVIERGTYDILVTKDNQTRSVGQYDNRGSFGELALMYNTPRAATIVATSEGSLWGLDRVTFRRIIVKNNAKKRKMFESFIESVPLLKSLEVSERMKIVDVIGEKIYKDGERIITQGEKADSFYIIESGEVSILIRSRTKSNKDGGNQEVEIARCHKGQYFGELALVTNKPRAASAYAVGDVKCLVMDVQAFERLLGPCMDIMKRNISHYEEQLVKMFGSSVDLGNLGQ
UniProt Q15173, sequence (Q15173 whole entry, looked up): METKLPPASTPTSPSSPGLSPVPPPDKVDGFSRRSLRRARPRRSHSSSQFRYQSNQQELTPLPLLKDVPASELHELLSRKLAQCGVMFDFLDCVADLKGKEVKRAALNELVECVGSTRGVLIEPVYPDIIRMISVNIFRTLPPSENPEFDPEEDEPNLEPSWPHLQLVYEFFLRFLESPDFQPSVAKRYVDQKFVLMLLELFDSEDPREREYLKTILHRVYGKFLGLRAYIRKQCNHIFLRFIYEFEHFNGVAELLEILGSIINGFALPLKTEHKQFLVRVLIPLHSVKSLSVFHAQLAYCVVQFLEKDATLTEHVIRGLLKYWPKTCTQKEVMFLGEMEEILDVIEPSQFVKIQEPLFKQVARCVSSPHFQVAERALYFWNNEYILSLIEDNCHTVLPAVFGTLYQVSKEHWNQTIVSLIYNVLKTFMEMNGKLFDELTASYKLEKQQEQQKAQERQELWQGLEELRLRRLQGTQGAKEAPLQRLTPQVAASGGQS
UniProt Q9H307, sequence (Q9H307 whole entry, looked up): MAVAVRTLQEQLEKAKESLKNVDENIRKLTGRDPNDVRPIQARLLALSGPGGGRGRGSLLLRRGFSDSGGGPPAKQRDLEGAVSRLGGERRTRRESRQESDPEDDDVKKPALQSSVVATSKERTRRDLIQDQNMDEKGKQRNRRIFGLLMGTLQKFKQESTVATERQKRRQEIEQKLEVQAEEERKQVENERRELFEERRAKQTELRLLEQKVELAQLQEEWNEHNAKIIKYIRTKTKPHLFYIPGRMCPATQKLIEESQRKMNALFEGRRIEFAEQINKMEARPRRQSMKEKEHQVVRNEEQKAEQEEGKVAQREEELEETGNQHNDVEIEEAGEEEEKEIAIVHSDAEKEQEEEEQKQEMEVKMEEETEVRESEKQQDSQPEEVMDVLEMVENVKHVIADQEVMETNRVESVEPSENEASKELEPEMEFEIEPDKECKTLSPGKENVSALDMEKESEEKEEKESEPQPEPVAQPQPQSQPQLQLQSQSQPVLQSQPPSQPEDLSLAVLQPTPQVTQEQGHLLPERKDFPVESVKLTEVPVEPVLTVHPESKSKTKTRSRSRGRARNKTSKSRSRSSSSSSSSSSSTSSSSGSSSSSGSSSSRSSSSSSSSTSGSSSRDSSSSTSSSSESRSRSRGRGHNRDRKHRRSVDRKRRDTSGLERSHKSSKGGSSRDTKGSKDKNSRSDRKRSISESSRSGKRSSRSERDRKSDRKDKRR
UniProt O60678, sequence (O60678 whole entry, looked up): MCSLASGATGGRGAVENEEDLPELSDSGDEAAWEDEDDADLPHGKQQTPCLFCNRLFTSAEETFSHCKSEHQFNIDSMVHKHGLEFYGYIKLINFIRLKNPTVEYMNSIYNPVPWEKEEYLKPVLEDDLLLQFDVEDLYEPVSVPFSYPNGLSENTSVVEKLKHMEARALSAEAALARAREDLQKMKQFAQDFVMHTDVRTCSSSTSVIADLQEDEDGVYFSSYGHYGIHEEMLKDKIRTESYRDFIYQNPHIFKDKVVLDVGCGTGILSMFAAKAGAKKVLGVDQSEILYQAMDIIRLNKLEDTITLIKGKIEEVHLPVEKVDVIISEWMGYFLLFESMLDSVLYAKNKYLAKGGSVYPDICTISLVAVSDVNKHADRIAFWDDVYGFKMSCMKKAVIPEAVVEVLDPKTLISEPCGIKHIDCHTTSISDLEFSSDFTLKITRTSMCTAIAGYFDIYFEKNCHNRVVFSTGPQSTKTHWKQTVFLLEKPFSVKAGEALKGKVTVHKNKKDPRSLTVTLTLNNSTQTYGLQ
UniProt Q12974, sequence (Q12974 whole entry, looked up): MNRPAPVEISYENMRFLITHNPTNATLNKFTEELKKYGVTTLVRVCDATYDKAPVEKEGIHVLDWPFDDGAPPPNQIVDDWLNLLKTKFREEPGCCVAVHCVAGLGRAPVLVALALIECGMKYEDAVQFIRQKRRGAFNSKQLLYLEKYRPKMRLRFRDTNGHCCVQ
UniProt Q2TAL8, sequence (Q2TAL8 whole entry, looked up): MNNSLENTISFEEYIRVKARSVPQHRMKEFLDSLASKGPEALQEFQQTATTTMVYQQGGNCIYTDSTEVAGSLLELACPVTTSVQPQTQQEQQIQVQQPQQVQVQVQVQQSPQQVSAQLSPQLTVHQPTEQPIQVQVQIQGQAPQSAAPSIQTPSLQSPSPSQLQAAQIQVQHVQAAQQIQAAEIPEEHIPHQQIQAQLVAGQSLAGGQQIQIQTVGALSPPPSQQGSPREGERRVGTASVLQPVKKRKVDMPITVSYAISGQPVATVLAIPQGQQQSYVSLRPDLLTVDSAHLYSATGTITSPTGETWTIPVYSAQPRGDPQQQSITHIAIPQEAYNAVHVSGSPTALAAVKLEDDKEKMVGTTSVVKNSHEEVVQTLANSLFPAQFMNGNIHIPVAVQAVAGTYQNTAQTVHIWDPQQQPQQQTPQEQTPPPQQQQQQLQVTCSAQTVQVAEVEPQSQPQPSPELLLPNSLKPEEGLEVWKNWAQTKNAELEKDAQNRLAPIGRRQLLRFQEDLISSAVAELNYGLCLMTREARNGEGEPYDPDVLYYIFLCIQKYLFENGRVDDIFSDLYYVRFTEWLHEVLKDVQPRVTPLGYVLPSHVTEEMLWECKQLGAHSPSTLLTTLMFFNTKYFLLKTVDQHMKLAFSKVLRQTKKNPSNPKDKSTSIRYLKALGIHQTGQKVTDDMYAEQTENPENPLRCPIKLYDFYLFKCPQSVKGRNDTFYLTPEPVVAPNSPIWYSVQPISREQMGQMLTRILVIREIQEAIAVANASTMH
UniProt Q15121, sequence (Q15121 whole entry, looked up): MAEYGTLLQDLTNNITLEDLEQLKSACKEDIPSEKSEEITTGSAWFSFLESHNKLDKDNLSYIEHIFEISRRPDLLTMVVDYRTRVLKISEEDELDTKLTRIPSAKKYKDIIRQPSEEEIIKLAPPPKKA
UniProt P41247, sequence (P41247 whole entry, looked up): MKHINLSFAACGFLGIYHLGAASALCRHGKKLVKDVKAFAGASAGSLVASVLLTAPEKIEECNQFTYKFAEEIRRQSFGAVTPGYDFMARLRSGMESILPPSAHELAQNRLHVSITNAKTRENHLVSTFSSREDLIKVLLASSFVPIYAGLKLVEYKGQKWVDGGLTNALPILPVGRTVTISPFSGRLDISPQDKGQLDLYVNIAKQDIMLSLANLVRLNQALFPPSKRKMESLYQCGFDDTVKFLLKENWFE

Compound in the experiment: CC[C@H](C)N1C=C(C2=C(C=C(C=C21)C3=CN=C(C=C3)N4CCNCC4)C(=O)NCC5=C(C=C(NC5=O)C)C)C
The experiment can be described thus: log2 fold change, soluble protein after heating vs DMSO (PISA); higher = thermal stabilisation; K562 cells, 10 uM, 30 min; active = over 0.2 and 3.5 SD of the protein, either way, in both replicates (recomputed). The essentials: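 K562 cells at 2×10^6 cells/mL were treated for 30 min with 10 μM compound, and aliquots were heated for 3 min over 48°C-58°C before pooling. Extraction used PBS with 0.5% NP-40 at 4°C, and soluble protein was the supernatant after 21,000xg for 90 min, measured by TMTpro 16plex LC-MS/MS with channel sums equalised. Thermal stability values, relative to control samples and from duplicates, are log2 fold changes.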
For PKM isoform 2 (UniProt P14618), the log2 fold change is 0.018. In the case of PDIK1L (UniProt Q8N165), the log2 fold change was -0.056. POLR2C (UniProt P19387): the log2 fold change is 0.017.

Take PSD3 (UniProt Q9NYI0): the log2 fold change is 0.061. The same measure for POLB (UniProt P06746): 0.077; for PPP2R5A (UniProt Q15172): 0.097. In the case of POMK (UniProt Q9H5K3), the log2 fold change was 0.014.

As for PRKAG1 isoform 3 (UniProt P54619), the log2 fold change is 0.048. PTGFRN (UniProt Q9P2B2): the log2 fold change is 0. In the case of PGK2 (UniProt P07205), the log2 fold change was -0.028. The same measure for PTP4A2 (UniProt Q12974): 0.077; for PNN (UniProt Q9H307): -0.077.

As to PPP2R5B (UniProt Q15173), the log2 fold change was 0.021. For the target PLIN2 (UniProt Q99541), the log2 fold change is -0.102.

On to PCNX1 (UniProt Q96RV3), for which the log2 fold change is -0.004. PNPLA4 (UniProt P41247): the log2 fold change was -0.039. As to PRMT3 (UniProt O60678), the log2 fold change was 0.039. As for PEX16 isoform 2 (UniProt Q9Y5Y5), the log2 fold change is -0.013. The figure for PPP1R12C (UniProt Q9BZL4) is 0.204. For POLR2M (UniProt Q6EEV4), the log2 fold change was 0.002. Regarding PSMB4 (UniProt P28070), the log2 fold change is -0.043. The same measure for PDPK1 (UniProt O15530): 0.034; for PHKA1 (UniProt P46020): 0.076. For the target POLR2E (UniProt P19388), the log2 fold change is 0.018.

As for PRMT8 (UniProt Q9NR22), the log2 fold change was 0.011. Turning to PRKAR2A (UniProt P13861), the log2 fold change is 0.046. The figure for PHC3 isoform 7 (UniProt Q8NDX5) is 0.178. Consider PARP1 (UniProt P09874), for which the log2 fold change is 0.162. For the target PHLDB1 isoform 2 (UniProt Q86UU1), the log2 fold change was -0.06.

On to QRICH1 (UniProt Q2TAL8), for which the log2 fold change is 0.07. As for PEA15 isoform 2 (UniProt Q15121), the log2 fold change is -0.018.
